{
  "source": "PubChem BioAssay AID2685",
  "about": "(National Center for Advancing Translational Sciences (NCATS), 2010)",
  "note": "Out of some 320,000 compounds screened, about 2,100 (0.66%) were called active. About 53% were inconclusive and are not listed. This is one part of a sample in which actives are shown more often than they occur. Calls come from the whole dose curve; as a rule, active = well fitted inhibition curve with a large enough effect in the signal ratio, with a control signal flat (not every such curve was filed as active); inconclusive = small, poorly fitted or top-dose-only effect, or effect the other way, or a change in a side signal; inactive = flat fitted curve, though single readings scatter; the % refers to the signal ratio. Potency is the fitted concentration of half-maximal effect.",
  "data": [
    {"assay": "qHTS Assay for Lipid Storage Modulators in Drosophila S3 Cells;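 for cell number change: cells counted by Cell Tracker Red CMTPX staining in the red channel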; for lipid storage change, negative = inhibition: % is set by controls: 0 for no effect and ±100 for the full control effect", "details": "BODIPY lipid droplet fluorescence, 18-24 h, cells fed with added oleic acid; cell number change: measured here: cell count max response; series mostly up to 46.1 µM; lipid storage change, negative = inhibition: at the top concentration", "procedure,_shortened": "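Drosophila S3 cells loaded with oleic acid (400 uM, as added) and compounds at several concentrations; lipid droplets imaged by 488-nm laser-scanning cytometry, 500–530 nm intensity and object ratio to cell channel. Percent activity normalized to 20 uM Triacsin C.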", "units": {"cell number change": "%"}, "values": [
      {"smiles": "Cc1cc(NC(=O)c2ccc(S(=O)(=O)N(C)CC3CCCO3)cc2)no1", "note": "(stereo not drawn)", "lipid storage change, negative = inhibition": "0.714% (inactive)"},
      {"smiles": "COc1cccc(N2C(N)=NC(N)=NC2(C)C)c1", "lipid storage change, negative = inhibition": "-15.5% (inactive)", "cell number change": -1.01},
      {"smiles": "COc1cc(/C=C/C(=O)N2C(=O)c3cccc(N)c3C2=O)cc(OC)c1OC", "Potency": "5.17 µM (active)", "cell number change": -14.5},
      {"smiles": "CC12COC3(C(=O)Nc4ccccc4F)CC1CCC32C", "note": "(stereo not drawn)", "lipid storage change, negative = inhibition": "0.0813% (inactive)", "cell number change": -23.5},
      {"smiles": "CCc1nnc(SCC(=O)Nc2nccs2)n1CC", "lipid storage change, negative = inhibition": "2.94% (inactive)", "cell number change": 1.52},
      {"smiles": "Cc1ccc(C(=O)Nc2cccc(C(F)(F)F)c2)cc1Nc1ncnc2nc[nH]c12", "lipid storage change, negative = inhibition": "14.7% (inactive)", "cell number change": -0.327},
      {"smiles": "Cc1cc(Nc2ccccc2)nc(NCc2ccccc2)n1", "Potency": "8.2 µM (active)", "cell number change": -27.7},
      {"smiles": "Cc1cccc(NC(=O)c2cccc(N3C(=O)C4C5C=CC(C6CC56)C4C3=O)c2)c1", "note": "(stereo not drawn)", "Potency": "1.3 µM (active)", "cell number change": -23.8},
      {"smiles": "CCOCCCNCC(=O)NC1(C)C2CCC(C2)C1(C)C", "note": "(stereo not drawn)", "Potency": "1.3 µM (active)", "cell number change": -12.8},
      {"smiles": "O=C(COC(=O)c1ccco1)c1ccc(S(=O)(=O)N2CCCCC2)cc1", "lipid storage change, negative = inhibition": "-15.9% (inactive)", "cell number change": -13.5},
      {"smiles": "CC1=C(C(N)=O)C(c2cccs2)n2ncnc2N1", "note": "(stereo not drawn)", "lipid storage change, negative = inhibition": "-8.85% (inactive)", "cell number change": -0.857},
      {"smiles": "CCN(CC)c1ccc(C(=O)OCC(=O)Nc2cc3oc4ccccc4c3cc2OC)cc1", "lipid storage change, negative = inhibition": "9.28% (inactive)", "cell number change": -0.812},
      {"smiles": "O=C(NCCc1ccccc1)C1CCCN1C(=O)Nc1ccc(F)cc1", "note": "(stereo not drawn)", "lipid storage change, negative = inhibition": "7.13% (inactive)", "cell number change": -10},
      {"smiles": "O=CN1CCN(C(=O)C(=O)c2cn(CC(=O)N3CCCCC3)c3ccccc23)CC1", "lipid storage change, negative = inhibition": "5.33% (inactive)", "cell number change": 4.31},
      {"smiles": "Cc1nnc(SCc2ccon2)n1-c1ccccc1", "lipid storage change, negative = inhibition": "-0.985% (inactive)", "cell number change": -2.33},
      {"smiles": "COC(=O)CC1C(=O)NC2CCCCC2N1C(=O)c1ccccc1", "note": "(stereo not drawn)", "lipid storage change, negative = inhibition": "9.33% (inactive)", "cell number change": -6.42},
      {"smiles": "COc1cccc(NC(=O)CSc2nnc(Cn3nnc4ccccc43)n2C)c1", "lipid storage change, negative = inhibition": "-5.06% (inactive)", "cell number change": 1.13},
      {"smiles": "O=C(Nc1ccccc1C(=O)NC1CC1)c1ccccc1", "lipid storage change, negative = inhibition": "3.91% (inactive)", "cell number change": 10.8},
      {"smiles": "O=C1/C(=C/c2ccccc2)SC(=S)N1CCCC(=O)N1CCCCC1CCO", "note": "(stereo not drawn)", "Potency": "18.4 µM (active)", "cell number change": 5.19},
      {"smiles": "COc1ccc(OC)c(NS(=O)(=O)c2ccc(Cl)nc2)c1", "outcome": "inactive", "cell number change": 7.58},
      {"smiles": "Cc1nc(Cl)sc1C(=O)Nc1cccc(Cl)c1", "outcome": "inactive", "cell number change": 2.35},
      {"smiles": "Cc1sc(NC(=O)/C=C/c2ccco2)c(C(=O)O)c1C", "lipid storage change, negative = inhibition": "-1.31% (inactive)", "cell number change": 4.19},
      {"smiles": "CCc1c(C)sc(NC(=O)c2cc(C(C)C)on2)c1C#N", "lipid storage change, negative = inhibition": "4.2% (inactive)", "cell number change": 4.86},
      {"smiles": "CCOc1ccc(Cn2nnc(C(=O)NCCc3ccccc3)c2N)cc1", "outcome": "inactive", "cell number change": -4.24},
      {"smiles": "O=C1c2ccccc2C(=O)N1Cc1ccccn1", "lipid storage change, negative = inhibition": "-22.3% (inactive)", "cell number change": -28},
      {"smiles": "CCOc1ccc(N2C(=O)Cc3ccccc3C2=O)cc1", "Potency": "29.1 µM (active)", "cell number change": 0.833},
      {"smiles": "O=C1/C(=C\\c2ccsc2)N2CCC1CC2", "lipid storage change, negative = inhibition": "-13% (inactive)", "cell number change": 5.98},
      {"smiles": "COc1cc(CO)c(Br)cc1OCC(=O)Nc1ccccc1C", "lipid storage change, negative = inhibition": "-9.12% (inactive)", "cell number change": -15.6},
      {"smiles": "COc1cc(CN2CCc3ccc(NC(=O)CCc4ccccc4OC)cc3C2)ccc1O", "lipid storage change, negative = inhibition": "-2.88% (inactive)", "cell number change": -9.87},
      {"smiles": "Cc1cc(/C=C2\\SC(=S)N(Cc3ccco3)C2=O)c(C)n1-c1cccnc1", "Potency": "23.1 µM (active)"},
      {"smiles": "CN1CCN(C(=O)/C=C/c2ccc([N+](=O)[O-])cc2)CC1", "outcome": "inactive", "cell number change": -5.05},
      {"smiles": "COCCNC(=O)CSc1nc2ccccc2c(=O)n1CCC(=O)NCCc1ccc(OC)c(OC)c1", "lipid storage change, negative = inhibition": "-6.85% (inactive)", "cell number change": -7},
      {"smiles": "O=[N+]([O-])c1ccc(NC(=S)N2CCOCC2)cc1", "lipid storage change, negative = inhibition": "-4.46% (inactive)", "cell number change": -10.6},
      {"smiles": "Cc1cc(C)c(C)c(S(=O)(=O)N2CCC(C(=O)N3CC(C)CC(C)C3)CC2)c1C", "note": "(stereo not drawn)", "lipid storage change, negative = inhibition": "-16.7% (inactive)", "cell number change": -11.8},
      {"smiles": "O=C(CCN1C(=O)NC2(CCCC2)C1=O)Nc1cccc(S(=O)(=O)N2CCOCC2)c1", "lipid storage change, negative = inhibition": "-1.8% (inactive)", "cell number change": 2.63},
      {"smiles": "CC(=O)NC1=NN(C(C)=O)C(C)(CS(=O)(=O)c2ccc(Cl)cc2)S1", "note": "(stereo not drawn)", "lipid storage change, negative = inhibition": "5.98% (inactive)", "cell number change": -3.99},
      {"smiles": "COc1ccc(OC)c(/C=C/C(=O)NCCc2nc3ccccc3[nH]2)c1", "lipid storage change, negative = inhibition": "-16.4% (inactive)", "cell number change": -6.41},
      {"smiles": "O=C(NCCOC(=O)C1COc2ccccc2O1)C1COc2ccccc2O1", "note": "(stereo not drawn)", "lipid storage change, negative = inhibition": "-28.4% (inactive)"},
      {"smiles": "O=C(NN1C(=O)C2C3C=CC(C4CC34)C2C1=O)c1ccc(Cl)c(Cl)c1", "note": "(stereo not drawn)", "outcome": "inactive", "cell number change": 1.92},
      {"smiles": "CCN(CC)S(=O)(=O)c1cc(C(=O)n2cccn2)c(Cl)cc1Cl", "Potency": "4.61 µM (active)", "cell number change": -0.259},
      {"smiles": "CN=C1SC(CC(=O)Nc2ccc(F)cc2F)C(=O)N1/N=C(\\C)c1cccc(OCC(=O)O)c1", "note": "(stereo not drawn)", "lipid storage change, negative = inhibition": "-8.34% (inactive)", "cell number change": 5.65},
      {"smiles": "O=C(NCc1ccc2c(c1)OCO2)C1CCCN(S(=O)(=O)c2cccnc2)C1", "note": "(stereo not drawn)", "lipid storage change, negative = inhibition": "10.6% (inactive)", "cell number change": 9.61},
      {"smiles": "COc1ccc(CCNC(=O)C2CCN(c3nn4c(=O)cc(C)nc4s3)CC2)cc1OC", "outcome": "inactive"},
      {"smiles": "Clc1ccccc1C1CC(c2ccccc2)=Nc2ccccc2N1", "note": "(stereo not drawn)", "lipid storage change, negative = inhibition": "-0.673% (inactive)", "cell number change": -20.8},
      {"smiles": "COc1ccc(NC(=O)c2cccc(N3C(=O)C4C5C=CC(C6CC56)C4C3=O)c2)cc1", "note": "(stereo not drawn)", "lipid storage change, negative = inhibition": "20.3% (inactive)", "cell number change": 8.84},
      {"smiles": "COC(=O)c1ccccc1NC(=O)N1CCN(c2ccccc2F)CC1", "lipid storage change, negative = inhibition": "13.5% (inactive)", "cell number change": 25.6}
    ]}
  ]
}
